Data as given in PubChem BioAssay.
Active and inactive are the calls of the source.

Assays:
[1] = test system: Plasmodium falciparum Sir2 (PF13_0152, Sir2A); experiment: Plasmodium falciparum Sir2A binding compounds – biochemical, small-molecule microarray, 635 nm fluorescence, primary screen (AID 1098); settings: fluorescence 635 nm, higher = more signal;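 further: score merges spot fluorescence intensity with its signal-to-noise ratio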
[2] = probe aDKK1 binding to arrayed compounds – biochemical, biotinylated probe, 635/667 nm fluorescence, primary screen (AID 1099); settings: small-molecule microarray, higher = more signal;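 further: score merges 667nm spot fluorescence with signal to noise across triplicate slides; reference of the scale not given here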
[3] = probe aCHRDL2 binding to arrayed compounds – biochemical, biotinylated probe, 635/667 nm fluorescence, primary screen (AID 1100); settings: small-molecule microarray, higher = more signal
[4] = change in splice reporter luminescence, either direction, cell-based, HEK293, spliceosome inhibition project, primary screen (AID 1101); settings: HEK293 splicing luciferase reporter, 24 h, higher = more signal, called active from +8 up or from −8 down;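 further: HEK293 cells carrying a splicing-competent luciferase reporter gene; test concentration not given here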
[5] = target: Fibroblast growth factor 10 (Homo sapiens) (UniProt O15520); experiment: compounds binding fibroblast growth factor 10 – biochemical, small-molecule microarray, 635 nm fluorescence, primary screen (AID 1102); settings: FGF10 binding, fluorescence 635 nm, higher = more signal
Sequence of Fibroblast growth factor 10 (Homo sapiens) (O15520 whole entry, looked up): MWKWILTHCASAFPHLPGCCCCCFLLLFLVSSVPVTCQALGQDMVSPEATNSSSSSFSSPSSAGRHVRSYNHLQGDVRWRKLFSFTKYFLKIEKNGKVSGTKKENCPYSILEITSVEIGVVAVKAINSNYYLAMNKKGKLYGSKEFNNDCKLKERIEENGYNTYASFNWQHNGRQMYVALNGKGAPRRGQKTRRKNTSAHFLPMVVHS

[6] = test system: glycogen synthase kinase-3 (GSK3A per assay name; protocol says GSK3B); experiment: compounds binding glycogen synthase kinase-3 – biochemical, small-molecule microarray, 635 nm fluorescence, GSK3A, primary screen (AID 1103); settings: fluorescence 635 nm, higher = more signal; further: the record names both GSK3A and GSK3B
[7] = target: Epidermal growth factor receptor (Homo sapiens) (UniProt P00533); experiment: compounds binding epidermal growth factor receptor – biochemical, small-molecule microarray, 635 nm fluorescence, primary screen (AID 1104); settings: EGFR binding, higher = more signal;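 further: score merges 667 nm emission intensity with spot signal to noise over triplicate slides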
Sequence of Epidermal growth factor receptor (Homo sapiens) (P00533 whole entry, looked up): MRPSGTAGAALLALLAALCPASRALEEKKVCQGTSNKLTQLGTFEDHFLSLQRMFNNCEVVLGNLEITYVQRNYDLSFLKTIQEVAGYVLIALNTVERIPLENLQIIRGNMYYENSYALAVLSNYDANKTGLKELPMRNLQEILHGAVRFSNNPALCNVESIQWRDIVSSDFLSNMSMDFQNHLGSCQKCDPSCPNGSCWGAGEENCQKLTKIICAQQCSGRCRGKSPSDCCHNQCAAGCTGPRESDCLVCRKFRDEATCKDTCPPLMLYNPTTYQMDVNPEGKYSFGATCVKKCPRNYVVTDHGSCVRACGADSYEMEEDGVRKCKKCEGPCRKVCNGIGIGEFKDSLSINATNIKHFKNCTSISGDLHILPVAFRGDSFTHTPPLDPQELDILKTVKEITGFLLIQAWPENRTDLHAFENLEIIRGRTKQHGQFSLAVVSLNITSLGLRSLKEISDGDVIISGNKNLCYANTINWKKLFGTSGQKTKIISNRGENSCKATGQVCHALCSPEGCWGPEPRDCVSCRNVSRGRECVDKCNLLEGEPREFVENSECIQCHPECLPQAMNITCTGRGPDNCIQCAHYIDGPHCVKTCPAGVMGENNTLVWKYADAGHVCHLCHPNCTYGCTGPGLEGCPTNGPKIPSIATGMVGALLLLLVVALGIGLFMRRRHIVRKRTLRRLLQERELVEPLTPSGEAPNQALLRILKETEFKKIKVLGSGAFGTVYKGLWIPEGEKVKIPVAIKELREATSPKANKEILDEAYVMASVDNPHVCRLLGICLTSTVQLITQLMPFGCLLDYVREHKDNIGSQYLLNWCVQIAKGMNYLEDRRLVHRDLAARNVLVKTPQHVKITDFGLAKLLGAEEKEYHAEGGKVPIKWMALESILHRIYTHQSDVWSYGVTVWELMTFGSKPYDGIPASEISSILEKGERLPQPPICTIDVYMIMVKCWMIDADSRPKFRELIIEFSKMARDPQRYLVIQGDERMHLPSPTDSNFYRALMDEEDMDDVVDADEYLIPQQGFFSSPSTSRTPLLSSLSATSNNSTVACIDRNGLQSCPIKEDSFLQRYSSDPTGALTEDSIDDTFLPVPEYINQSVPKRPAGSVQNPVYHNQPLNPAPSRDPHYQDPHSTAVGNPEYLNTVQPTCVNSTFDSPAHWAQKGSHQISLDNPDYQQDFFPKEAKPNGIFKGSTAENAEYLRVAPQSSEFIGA

[8] = target: Follistatin-related protein 3 (Homo sapiens) (UniProt O95633); experiment: compounds binding follistatin-related protein 3 – biochemical, small-molecule microarray, 635 nm fluorescence, primary screen (AID 1105); settings: FSTL3 binding, higher = more signal;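 further: score merges emission near 667 nm and signal to noise per printed spot across three slides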
Sequence of Follistatin-related protein 3 (Homo sapiens) (O95633 whole entry, looked up): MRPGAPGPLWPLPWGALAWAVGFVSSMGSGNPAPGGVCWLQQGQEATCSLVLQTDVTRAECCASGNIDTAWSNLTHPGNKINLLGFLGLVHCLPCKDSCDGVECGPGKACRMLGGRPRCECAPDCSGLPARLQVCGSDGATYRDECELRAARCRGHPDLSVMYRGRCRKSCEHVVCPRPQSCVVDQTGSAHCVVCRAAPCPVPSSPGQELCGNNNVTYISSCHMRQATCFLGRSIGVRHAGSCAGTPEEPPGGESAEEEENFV

[9] = target: Dickkopf-related protein 1 (Homo sapiens) (UniProt O94907); experiment: small molecules binding DKK1 protein – biochemical, small-molecule microarray, 635 nm fluorescence scan, primary screen (AID 1106); settings: higher = more signal;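 further: score merges emission near 667 nm with signal to noise over three replicate slides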
Sequence of Dickkopf-related protein 1 (Homo sapiens) (O94907 whole entry, looked up): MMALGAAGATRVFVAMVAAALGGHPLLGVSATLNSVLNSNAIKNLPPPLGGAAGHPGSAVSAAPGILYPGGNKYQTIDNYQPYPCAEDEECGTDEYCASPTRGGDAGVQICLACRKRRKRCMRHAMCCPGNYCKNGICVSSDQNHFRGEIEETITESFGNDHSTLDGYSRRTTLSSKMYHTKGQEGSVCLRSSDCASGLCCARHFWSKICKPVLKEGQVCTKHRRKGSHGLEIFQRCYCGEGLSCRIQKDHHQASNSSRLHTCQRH

[10] = test system: Inhibin beta A chain (activin A); experiment: small molecules binding activin A – biochemical, small-molecule microarray, 635 nm fluorescence scan, primary screen (AID 1107); settings: INHBA, higher = more signal;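 further: mouse activin A protein probed at 4.33 µg/mL on printed slides; score merges bound-protein fluorescence near 667 nm with spot signal-to-noise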

Structure (SMILES) | composite z-score [1] | composite z-score [2] | composite z-score [3] | z-score [4] | composite z-score [5] | composite z-score [6] | composite z-score [7] | composite z-score [8] | composite z-score [9] | composite z-score [10]
COc1cc(CO)cc(I)c1O[C@H]1C=C(C(=O)NCCO)C[C@@H](N(CCN2CCOCC2)C(=O)C2CCCO2)[C@@H]1O (stereo not given in full) | 0.226 | -0.309 | -0.521 | 0.0133 (inactive) | 0.322 | 0.507 | 0.488 | 0.152 | 0.516 | 0.356
O=C1O[C@@H](c2ccccc2)[C@@H](c2ccccc2)N2[C@@H](c3ccccc3OCCO)[C@]3(C(=O)Nc4ccc(C#CC5(O)CCCCCC5)cc43)[C@@H](C(=O)N3CCCCCCC3)[C@H]12 | 2.16 | 3.21 | 1.84 | -1.3 (inactive) | 1.66 | 1.45 | 2.09 | 1.77 | 2.68 | 1.91
C=CC[C@]1(C(N)=O)N=C(c2ccc(OCCCO)cc2)O[C@H]1c1ccccc1N=[N+]=[N-] | 1.56 | 1.28 | 1.26 | -0.401 (inactive) | 1.06 | 0.755 | 0.259 | 1.03 | 0.0701 | 1.48
COc1ccc(C(=O)Nc2cccc(CN3C(=O)[C@]4(O[C@H](CC(=O)N(CCO)Cc5ccccc5)[C@@H]([Si](C)(C)c5ccc(OC)cc5)[C@@H]4C)c4ccccc43)c2)cc1 | 1.12 | -0.275 | 0.123 | 0.288 (inactive) | 1.11 | -0.117 | 0.666 | 0.702 | 0.649 | 0.794
COC(=O)[C@@]1(Cc2ccc(F)cc2)[C@H]2c3cc(C(=O)N4CCCC4)n(CCSCCO)c3C[C@H]2CN1C(=O)c1ccccc1 | 1.33 | 1.02 | 1.22 | -2.25 (inactive) | 0.26 | -0.273 | -0.707 | -0.803 | -0.957 | 1.06
O=C1OCCC/C=C\[C@H]2OC34C=CCN(Cc5ccccc5)C(=O)[C@H]3N(CCO)C(=O)[C@@H]4C12 (stereo not given in full) | 1.76 | -0.214 | 0.222 | -1.25 (inactive) | 0.049 | 0.124 | -0.71 | -0.579 | -0.461 | 0.765
COc1cccc(C)c1NC(=O)O[C@H]1[C@H](OC(=O)Nc2ccccc2-c2ccccc2)[C@@H](OC(=O)Nc2ccccc2-c2ccccc2)[C@@H](OC)O[C@@H]1CO | 1.3 | 0.629 | 0.573 | 0.152 (inactive) | 1.4 | 1.1 | 0.316 | 1.43 | 0.244 | 0.601
C[C@]1(C(=O)NCC(F)(F)F)c2ccccc2C(=O)N(Cc2cc(C(F)(F)F)cc(C(F)(F)F)c2)[C@H]1c1ccc(CO)cc1 | 0.786 | 0.338 | 0.543 | 0.272 (inactive) | -0.2 | -0.447 | -0.654 | -0.695 | -0.399 | -0.497
C=CC[C@H](O)c1ccc(O)c(F)c1 | 0.399 | -0.727 | 0.328 | -0.339 (inactive) | -0.809 | -1.13 | -1.23 | -0.418 | -1.97 | -2.89
Cc1cccc([C@H]2C[C@H]3C(Br)=C[C@@]2(CO)C(=O)[C@]32CO2)c1 | 0.259 | 0.0578 | 0.382 | -0.34 (inactive) | 1.01 | 0.0353 | -0.0766 | 0.159 | -0.166 | 0.55
CC(C)N1CC=CC23O[C@@H]4/C=C\CCCOC(=O)C4[C@H]2C(=O)N(C(C)CO)[C@@H]3C1=O (stereo not given in full) | 0.748 | -0.4 | 0.44 | -1.09 (inactive) | -0.663 | -1.02 | -0.962 | -0.849 | -1.35 | 0.493
CCCCC=C[C@@H](NC(=O)C(C)(C)C)c1ccccc1 | 0.641 | 0.715 | 0.609 | 0.41 (inactive) | 0.548 | 1.25 | 0.357 | 0.508 | 0.15 | 0.173
CN1C(=O)C2CC=C(C3=CCO[C@@H]3[C@H]3CCCN3S(=O)(=O)c3ccccc3[N+](=O)[O-])CC2C1=O (stereo not given in full) | 1.11 | -0.22 | -0.193 | 0.129 (inactive) | 0.447 | -0.12 | -0.141 | -0.59 | -0.261 | 0.666
COC(=O)[C@@]1(Cc2ccc(OC)cc2)[C@H]2c3cc(C(=O)N(C)C)n(Cc4c(CO)[nH]cc(C)c4=O)c3C[C@H]2CN1C(=O)c1ccccc1 | 0.258 | 0.899 | 0.731 | 0.323 (inactive) | -0.17 | 0.664 | 0.0854 | 0.128 | -0.14 | 0.779
CC[C@@H](O[Si](C#C[Si](C(C)C)(C(C)C)C(C)C)(C(C)C)C(C)C)c1cn(Cc2cccc(Cl)c2)nn1 | 0.433 | -0.0597 | -0.3 | 0.453 (inactive) | 0.418 | 0.791 | 0.293 | 0.775 | 0.388 | 0.232
COc1c(C)cc(-c2cc3c(c(CCc4ccccc4)n2)[Si](C(C)C)(C(C)C)O[C@H]3c2ccccc2)cc1C | 0.994 | -0.137 | -0.169 | -1.48 (inactive) | -0.168 | -0.914 | -0.275 | -0.257 | -0.204 | -0.0185
COC(=O)[C@]1(Cc2ccccc2CN=[N+]=[N-])N=C(c2ccc(OCCCO)cc2)O[C@@H]1c1ccccc1N=[N+]=[N-] | 0.973 | -0.507 | 0.172 | -0.346 (inactive) | 0.267 | 0.135 | -0.296 | -0.332 | -0.268 | 1.08
O=C1NC(=O)C2C1C=CC(C(O)c1ccc(F)cc1)N2Nc1ccc(Cl)cc1Cl (stereo not given) | -0.315 | 0.96 | 1.12 | 1.65 (inactive) | 0.327 | -0.923 | -0.416 | -0.194 | -0.459 | 0.924
COc1ccc([Si](C)(C)[C@H]2[C@H](CC(=O)N(CCO)Cc3ccccc3)O[C@@]3(C(=O)N(Cc4ccc(N5C(=O)c6cccc7cccc5c67)cc4)c4ccccc43)[C@@H]2C)cc1 | 0.899 | 0.0486 | 0.0598 | -1.1 (inactive) | 0.994 | -0.461 | 0.303 | 0.614 | 0.541 | 0.803
O=C1C2C=CC(C(O)C3CC=CCC3)N(Nc3ccc([N+](=O)[O-])cc3)C2C(=O)N1c1ccccc1 (stereo not given) | 0.811 | 1.47 | 1.03 | 0.809 (inactive) | 1 | 1.1 | 0.619 | 1.44 | 0.386 | 1.2
CC(C)(C)OC(=O)CC[C@]1(C(N)=O)N=C(c2ccc(OCCCO)cc2)O[C@H]1c1ccccc1N=[N+]=[N-] | 0.793 | 0.929 | 0.975 | -1.24 (inactive) | 1.5 | -0.0657 | -0.204 | 0.0699 | -0.307 | 1.23
O=C1c2ccccc2[C@](Cc2ccccc2I)(C(=O)NCCN2CCOCC2)[C@H](c2ccc(CO)cc2)N1Cc1ccccc1C(F)(F)F | 0.655 | -0.0516 | 0.358 | -0.0322 (inactive) | 0.275 | 0.484 | -0.288 | 0.276 | -0.419 | 0.734
O=C1OC[C@@H](c2ccccc2)n2cc(/C=C/c3ccccc3)cc21 | 0.753 | -0.222 | 0.0504 | -1.55 (inactive) | -0.256 | -0.678 | -0.609 | -0.513 | -0.161 | 0.0778
C=CCNC(=O)[C@@H]1[C@H]2C(=O)O[C@H](c3ccccc3)[C@H](c3ccccc3)N2[C@H](c2ccc(OCCO)cc2)[C@@]12C(=O)N(C(=O)OCCOC)c1ccccc12 | 1.2 | -0.144 | 0.496 | 0.263 (inactive) | 1.28 | 1.08 | 0.459 | 1.03 | 0.0392 | 0.745
[N-]=[N+]=NCc1ccccc1[C@H]1OC(c2ccc(OCCCO)cc2)=N[C@@]1(Cc1ccccc1N=[N+]=[N-])C(=O)O | 1.07 | 1.08 | 0.904 | 0.258 (inactive) | 0.716 | 1.03 | -0.0317 | 0.783 | -0.107 | 0.987
O=C1O[C@H](c2ccccc2)[C@H](c2ccccc2)N2[C@H]1[C@@H](C(=O)N1CCCCCCC1)[C@]1(C(=O)Nc3ccc(C#CCCO)cc31)[C@H]2c1ccc(O)cc1 | 2.11 | 2.97 | 1.72 | -0.547 (inactive) | 1.67 | 1.47 | 1.99 | 1.74 | 2.7 | 1.96
[N-]=[N+]=NCc1ccccc1[C@H]1OC(c2ccc(OCCCO)cc2)=N[C@@]1(Cc1ccccc1N=[N+]=[N-])C(=O)N1CCOCC1 | 1.02 | 0.596 | 0.828 | -0.1 (inactive) | 0.458 | 1.1 | -0.292 | 0.29 | -0.287 | 0.594
O=C1O[C@H](c2ccccc2)[C@H](c2ccccc2)N2[C@H]1[C@@H](C(=O)N1CCN(c3ncccn3)CC1)[C@]1(C(=O)Nc3ccc(C#CC4(O)CCCCCC4)cc31)[C@H]2c1ccc(O)cc1 | 1.54 | 0.111 | -0.156 | -0.262 (inactive) | 0.989 | 1 | 0.241 | 0.764 | 0.185 | 0.0022
